B1: design_609_7ee6ce64-4629-41e8-bcb4-ba0da017284d_2409_dldesign_0_cycle1_af2pred (protein)
chain: SMEEEELRKKADEVAEKAAKIAEEADPELGKKFRERAEKAKKDPVDAYAYYVAQAAKSGGIILEKLGKEEEGKKLKELGKELEKALEE
B2: design_609_7ee6ce64-4629-41e8-bcb4-ba0da017284d_2438_dldesign_0_cycle1_af2pred (protein)
chain: MKEEMIKEAKKLMEEGKKKFEEAVKLPASEAAEASKLMHEGHELLTEAAWLAKKAGDEELAKEAKKARKEAVKKGKEAQAASAAA
B3: design_609_7ee6ce64-4629-41e8-bcb4-ba0da017284d_2421_dldesign_0_cycle1_af2pred (protein)
chain: AAKEEVEKKAEEVIKKLKEIGEKDPNAKELTDDLIKTLKKEVEKYKDDPEKAKKAVDKAEKTADSLEEAVKY
B4: design_609_7ee6ce64-4629-41e8-bcb4-ba0da017284d_2287_dldesign_0_cycle1_af2pred (protein)
chain: SDLEATELQIKAARLVAEAKRALAELTPEEGLARAKELFAEAEKAVKAAAKLLSPEAGKALVAALKERSAAILAEAEKAAAA
B5: design_609_7ee6ce64-4629-41e8-bcb4-ba0da017284d_2471_dldesign_0_cycle1_af2pred (protein)
chain: MEALKARGDLDVVADQATQIAKLAAEHPELAELGKRAAELAARAKAAQAGDPEETIKKAKELRAERRELVAETKKRLAAL
B6: design_609_7ee6ce64-4629-41e8-bcb4-ba0da017284d_2040_dldesign_0_cycle1_af2pred (protein)
chain: EEEEKEKKAKELEKEAVKHREEAFDKIAEGKLEEAKELAEKIRELAKKLEELGEEAKPLADRARKGARAVERLIEAAE
B7: design_609_7ee6ce64-4629-41e8-bcb4-ba0da017284d_2408_dldesign_0_cycle1_af2pred (protein)
chain: SSAAEEAAKKVEETAKKIKEEGLPEEEAKKLLSEALLLVADHDSPELAERALKAFEELSKYYPGAAKAAKILKRRLEALKKN
B8: design_609_7ee6ce64-4629-41e8-bcb4-ba0da017284d_2085_dldesign_0_cycle1_af2pred (protein)
chain: LEEKLKELRALAKEAAEKAKEEGATKTANLLLKGVEASPLKAVGYVLVAADLLKASEKLKPWAEKLEKAAEEV
B9: design_609_7ee6ce64-4629-41e8-bcb4-ba0da017284d_2406_dldesign_0_cycle1_af2pred (protein)
chain: ETEKKIKYLKEALYYLHLAIESAKLGSPPEAARRFVEIGIKKALEGDEEVGKELEKLLKELSPEEAAEAGAKLVEERIKELE
B10: design_609_7ee6ce64-4629-41e8-bcb4-ba0da017284d_2235_dldesign_0_cycle1_af2pred (protein)
chain: MKAKEEAEKKVEEVVEKGEKKVEEMKGLTAEEAEKVRNEIILEGQEVAAEAKKVDPEVGKKGFEKFRKVGEKAEKAVEEVK
B11: design_609_7ee6ce64-4629-41e8-bcb4-ba0da017284d_2350_dldesign_0_cycle1_af2pred (protein)
chain: SEKKLKAQKEALKLVEEVAKYAEEDPETAPKFGKEKAEEAYKYALELGLSEEEAEKLRKTTLRLVEAEIRGAKLVAEKRKKALE
B12: design_609_7ee6ce64-4629-41e8-bcb4-ba0da017284d_2306_dldesign_0_cycle1_af2pred (protein)
chain: LSENEKLKKAADYTSKAAKLAAEAAKKYKLPPEAVKKAQEAINLLFSSTDKETAEKAVELAKEAAKYMPESVAKKFLELVEKAAEYWS

molecular target: VTCN1, Q7Z7D3
Sequence (Q7Z7D3 whole entry): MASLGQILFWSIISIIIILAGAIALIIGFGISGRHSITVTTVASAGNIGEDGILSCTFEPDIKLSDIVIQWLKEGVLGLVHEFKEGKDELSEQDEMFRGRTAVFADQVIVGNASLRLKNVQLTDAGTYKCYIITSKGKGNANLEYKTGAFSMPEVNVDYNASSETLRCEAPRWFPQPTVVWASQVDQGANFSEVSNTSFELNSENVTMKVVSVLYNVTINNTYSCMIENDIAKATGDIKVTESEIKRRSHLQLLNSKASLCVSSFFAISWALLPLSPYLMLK

Binding in a display sort, inactive:
B1 not found
B2 not found
B3 not found
B4 not found
B5 not found
B6 not found
B7 not found
B8 not found
B9 not found
B10 not found
B11 not found
B12 not found

— publication PMC13494018
